For assay [1], the system named is Aerobactin synthetase IucA (Klebsiella pneumoniae hvKP1). Description: Biochemical IucA enzyme inhibition primary screen of the Spectrum library (AID 1346200).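 Further: 100% = wells without compound and 0% = wells lacking enzyme.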 To be noted: malachite green pyrophosphate, A620, at 8 µM, hits give low values.
The test system of assay [2] is Aerobactin synthetase IucA (Klebsiella pneumoniae, hypervirulent). Description: IucA enzyme inhibition, biochemical, LOPAC library, absorbance readout (AID 1346212).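 Further: 100% = no compound wells and 0% = no enzyme wells.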 To be noted: IucA enzyme assay, absorbance (OD) readout; hits give low values;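 tested at 8 µM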.

“And” between values parts separate entries of the source, which are not always exact repeats. Equal values may be shown once. Values without a mark were called inactive. How the calls were made is not given here.

The term remaining activity denotes the signal under treatment as a percentage of the control signal. With `CCCOc1ccccc1-c1nc2n[nH]nc2c(=O)[nH]1`, in assay [1], the activity remaining is 97.7%. In assay [2], the remaining activity is 125%.

Take `O=[N+]([O-])c1cccc2cn[nH]c12`: the activity remaining in assay [1] was 102%. Besides, the remaining activity in assay [2] is 114%.

For `COC(=O)[C@H]1[C@H]2C[C@@H]3c4[nH]c5cc(OC)ccc5c4CCN3C[C@H]2C[C@@H](OC(=O)c2cc(OC)c(OC)c(OC)c2)[C@@H]1OC`, the activity remaining in assay [1] was 109%. Besides, the remaining activity in assay [2] is 102%.

With `C1CCc2nnnn2CC1`, in assay [1], the activity remaining was 112%. Further, the remaining activity in assay [2] is 107%.

As to `CCN(CC)CCCC(C)Nc1ccnc2cc(Cl)ccc12` (stereo not given), in assay [1], the activity remaining was 93%. Further, the remaining activity in assay [2] is 122%.

With `NCCCCN`, the activity remaining in assay [1] is 91.8%. For the same compound, the remaining activity in assay [2] was 94.5%.

As for `NC(=O)NO`, the activity remaining in assay [1] is 121%. Moreover, in assay [2], the remaining activity is 117%.

On to `CC(=O)OCC1=C(C(=O)O)N2C(=O)[C@@H](NC(=O)CSc3ccncc3)[C@H]2SC1`, for which the activity remaining in assay [1] is 109%. In addition, the remaining activity in assay [2] is 113%.

Consider `CC(=O)OCC1=C(C(=O)O)N2C(=O)[C@@H](NC(=O)Cc3cccs3)[C@H]2SC1`, for which, in assay [1], the activity remaining was 109%. Further, the remaining activity in assay [2] is 117%.

For `COc1cc(Cc2cnc(N)nc2N)cc(OC)c1OC`, the activity remaining in assay [1] is 93.2%. The remaining activity in assay [2] was 76.5%.

Turning to `Cc1cnc(NC(=O)C2=C(O)c3ccccc3S(=O)(=O)N2C)s1`, in assay [1], the activity remaining was 118%. Moreover, the remaining activity in assay [2] was 120%.

Take `CN1CCN(C2=Nc3cc(Cl)ccc3Nc3ccccc32)CC1`: the activity remaining in assay [1] was 120%. In assay [2], the remaining activity is 127%.

As for `Cn1cnc([N+](=O)[O-])c1Sc1ncnc2nc[nH]c12`, the activity remaining in assay [1] is 113%. Besides, the remaining activity in assay [2] is 121%.

Regarding `CN(C)C(=O)C(CCN1CCC(O)(c2ccc(Cl)cc2)CC1)(c1ccccc1)c1ccccc1`, the activity remaining in assay [1] is 113%. Besides, the remaining activity in assay [2] was 114%.

In the case of `CC12CC3CC(C)(C1)CC(N)(C3)C2`, the activity remaining in assay [1] was 108%. The remaining activity in assay [2] is 92.7%.

`COc1ccccc1OCC(O)CN1CCN(CC(=O)Nc2c(C)cccc2C)CC1` (stereo not given): the activity remaining in assay [1] is 122%. The remaining activity in assay [2] was 97.8%.

As for `COC(=O)C1=C(C)NC(C)=C(C(=O)OC)C1c1ccccc1[N+](=O)[O-]`, the activity remaining in assay [1] is 100%. Besides, in assay [2], the remaining activity is 115%.

`CCn1cc(C(=O)O)c(=O)c2cc3c(cc21)OCO3`: in assay [1], the activity remaining was 109%. Further, in assay [2], the remaining activity was 95.5%.

Turning to `N=c1nc(N2CCCCC2)cc(N)n1O`, the activity remaining in assay [1] was 110%. In assay [2], the remaining activity is 118%.

As to `NS(=O)(=O)c1cc2c(cc1Cl)NCNS2(=O)=O`, the activity remaining in assay [1] was 103%. Further, the remaining activity in assay [2] was 102%.

For the compound `CCCCc1oc2ccccc2c1C(=O)c1cc(I)c(OCCN(CC)CC)c(I)c1`, the activity remaining in assay [1] is 123%. In addition, the remaining activity in assay [2] is 101%.

On to `Nc1ncnc2c1ncn2[C@@H]1O[C@H](CO)[C@@H](O)[C@H]1O`, for which the activity remaining in assay [1] was 113%. Also, the remaining activity in assay [2] is 110%.

Turning to `CCN(CC)CC(=O)Nc1c(C)cccc1C`, the activity remaining in assay [1] is 101%. The remaining activity in assay [2] was 109%.

Regarding `Cc1cc(N)c2ccccc2[n+]1CCCCCCCCCC[n+]1c(C)cc(N)c2ccccc21`, the activity remaining in assay [1] was 82.6%. Moreover, the remaining activity in assay [2] is 105%.

As to `C[N+](C)(C)CCOC(N)=O`, the activity remaining in assay [1] is 93.2%. In addition, the remaining activity in assay [2] was 119%.

For the compound `Cc1nnc(SCC2=C(C(=O)O)N3C(=O)[C@@H](NC(=O)Cn4cnnn4)[C@H]3SC2)s1`, in assay [1], the activity remaining is 101%. Further, the remaining activity in assay [2] is 119%.

As for `CN(C)CCC=C1c2ccccc2C=Cc2ccccc21`, the activity remaining in assay [1] was 111%. For the same compound, in assay [2], the remaining activity is 109%.

Turning to `Nc1ccc(S(=O)(=O)Nc2ccnn2-c2ccccc2)cc1`, the activity remaining in assay [1] was 117%. Besides, in assay [2], the remaining activity is 99.3%.

For `OCCN1CCN(CCCN2c3ccccc3Sc3ccc(Cl)cc32)CC1`, in assay [1], the activity remaining is 121%. Also, the remaining activity in assay [2] was 112%.

Consider `O=C(Nc1ccc([N+](=O)[O-])cc1Cl)c1cc(Cl)ccc1O`, for which, in assay [1], the activity remaining is 93.6%. The remaining activity in assay [2] is 113%.

As to `Cn1cnc2c1c(=O)[nH]c(=O)n2C`, the activity remaining in assay [1] was 126%. Further, in assay [2], the remaining activity was 97.1%.

Turning to `O=c1n(CCCN2CCN(c3cccc(Cl)c3)CC2)nc2ccccn12`, the activity remaining in assay [1] is 112%. Further, the remaining activity in assay [2] was 118%.

For the compound `O=C(CCCN1CCC(O)(c2ccc(Cl)cc2)CC1)c1ccc(F)cc1`, the activity remaining in assay [1] is 117%. Besides, in assay [2], the remaining activity is 100%.

Consider `Cc1ccc(N(CC2=NCCN2)c2cccc(O)c2)cc1`, for which the activity remaining in assay [1] is 117%. In addition, in assay [2], the remaining activity was 92.9%.

As for `COCCOC(=O)C1=C(C)NC(C)=C(C(=O)OC(C)C)C1c1cccc([N+](=O)[O-])c1` (stereo not given), the activity remaining in assay [1] is 118%. In assay [2], the remaining activity is 111%.

With `CN(C)CCCN1c2ccccc2Sc2ccccc21`, in assay [1], the activity remaining is 109%. For the same compound, the remaining activity in assay [2] is 95%.

As for `Cc1cc(C(C)(C)C)c(O)c(C)c1CC1=NCCN1`, the activity remaining in assay [1] was 114%. The remaining activity in assay [2] was 117%.

On to `NCCc1ccc(O)c(O)c1`, for which the activity remaining in assay [1] was 103% and 107%. The remaining activity in assay [2] was 104%.

Turning to `COc1ccc2cc([C@H](C)C(=O)O)ccc2c1`, the activity remaining in assay [1] is 101%. The remaining activity in assay [2] was 91.4%.

On to `CC1=C(CC(=O)O)c2cc(F)ccc2/C1=C\c1ccc(S(C)=O)cc1` (stereo not given), for which the activity remaining in assay [1] is 90%. For the same compound, the remaining activity in assay [2] was 119%.

Consider `COc1ccc(Cl)cc1C(=O)NCCc1ccc(S(=O)(=O)NC(=O)NC2CCCCC2)cc1`, for which, in assay [1], the activity remaining is 91.3%. Besides, the remaining activity in assay [2] is 120%.

With `CCCCNC(=O)NS(=O)(=O)c1ccc(C)cc1`, in assay [1], the activity remaining is 120%. Also, in assay [2], the remaining activity was 95.4%.

As to `CC(C)(C)NCC(O)c1cc(O)cc(O)c1` (stereo not given), the activity remaining in assay [1] was 109%. Further, the remaining activity in assay [2] was 109%.

For `CSc1ccc2c(c1)N(CCC1CCCCN1C)c1ccccc1S2` (stereo not given), the activity remaining in assay [1] was 116%. The remaining activity in assay [2] is 91.4%.

Take `OC(CCN1CCCCC1)(c1ccccc1)C1CC2C=CC1C2` (stereo not given): the activity remaining in assay [1] was 87.7%. For the same compound, in assay [2], the remaining activity is 116%.

Take `N[C@@H]1CONC1=O`: in assay [1], the activity remaining is 102%. For the same compound, the remaining activity in assay [2] was 112%.

With `NC(N)=NCCCCN=C(N)N`, in assay [1], the activity remaining is 119%. Moreover, the remaining activity in assay [2] was 90.7%.

As to `C[N+](C)(C)CCO`, the activity remaining in assay [1] was 126%. In addition, the remaining activity in assay [2] is 112%.

With `Clc1ccc2c(c1)C(N1CCNCC1)=Nc1ccccc1O2`, in assay [1], the activity remaining is 109%. The remaining activity in assay [2] was 126%.

As for `OCCN1CCN(CCCN2c3ccccc3Sc3ccc(C(F)(F)F)cc32)CC1`, in assay [1], the activity remaining is 125%. Besides, the remaining activity in assay [2] is 93.9%.

Turning to `CC(C)NCC(O)COc1cccc2[nH]ccc12` (stereo not given), the activity remaining in assay [1] is 103%. In addition, in assay [2], the remaining activity is 116%.

For `CN1CCN(CC(=O)N2c3ccccc3C(=O)Nc3cccnc32)CC1`, the activity remaining in assay [1] is 117%. Moreover, the remaining activity in assay [2] is 94.6%.

In the case of `CC(C)Cn1c(=O)n(C)c(=O)c2[nH]cnc21`, the activity remaining in assay [1] is 108% and 118%. In addition, the remaining activity in assay [2] is 108%.

`COc1ccc(CN(CCN(C)C)c2ccccn2)cc1`: the activity remaining in assay [1] is 118%. For the same compound, the remaining activity in assay [2] is 112%.

Take `O=NN(CCCl)C(=O)NCCCl`: the activity remaining in assay [1] is 123%. Besides, in assay [2], the remaining activity was 115%.

For `Fc1ccc([C@@H]2CCNC[C@H]2COc2ccc3c(c2)OCO3)cc1`, the activity remaining in assay [1] is 108%. In addition, in assay [2], the remaining activity was 121%.

With `O=[N+]([O-])c1cccc2c(Br)[nH]nc12`, the activity remaining in assay [1] is 118%. The remaining activity in assay [2] is 110%.

As to `COC(=O)[C@H]1[C@H]2C[C@H]3c4[nH]c5ccccc5c4CCN3C[C@H]2CC[C@@H]1O`, the activity remaining in assay [1] is 107%. Further, the remaining activity in assay [2] was 95.4%.

As for `CN1CCN(CCCN2c3ccccc3Sc3ccc(C(F)(F)F)cc32)CC1`, in assay [1], the activity remaining is 122%. The remaining activity in assay [2] is 93.4%.

In the case of `Oc1cc(O)c2c(c1)O[C@H](c1ccc(O)c(O)c1)[C@@H](O)C2`, the activity remaining in assay [1] was 93%. In addition, in assay [2], the remaining activity was 106%.

For the origin of these results see PubChem BioAssay.
